Reference: PubChem BioAssay (Tox21)
Results filed as inconclusive are left out. Values without a mark were called inactive. Calls follow the shape of the dose curve; as a rule, active = well fitted cell-killing curve with a large enough effect in the repeat runs; inconclusive = weak or mixed curves, or effect the other way; inactive = no such curve, though single readings can be large or run the other way.

Assay: qHTS assay to identify small molecule antagonists of the vitamin D receptor (VDR) signaling pathway - cell viability counter screen (AID 743225); also: nearly all actives have a fitted effect of over 50% in size
Conditions: VDR-bla HEK293T viability, CellTiter-Glo luminescence, 16 h; series mostly up to 61 µM; viability change, negative = cytotoxic: at the top concentration
Source text: U.S. Tox21 Program National Center for Advancing Translational Sciences [NCATS] NIH Chemical Genomics Center [NCGC] U.S. Environmental Protection Agency [EPA] National Institutes of Environmental Health Sciences [NIEHS] National Toxicology Program [NTP] U.S. Food and Drug Administration [FDA] Tox21 Assay Overview: The vitamin D receptor (VDR), a member of nuclear hormone receptor superfamily, plays a critical role in calcium homeostasis and bone metabolism. It is also involved in cell differentiation and growth, and thrombogenicity. To identify the compounds that inhibit VDR signaling, the VDR-UAS-bla HEK 293T cell line (Invitrogen, Carlsbad, CA, USA) containing a beta-lactamase reporter gene under the control of an upstream activator sequence (UAS) was used to screen the Tox21 10K compound library. The cytotoxicity of the Tox21 compound library against the VDR-bla cell line was tested in parallel by measuring the cell viability using CellTiter-Glo assay (Promega, Madison, WI) in the same wells.
Tox21 Assay Protocol Summary: VDR-bla cells were dispensed at 2,000 cells/5 uL of assay medium per well into black wall/clear-bottom 1536-well plates using a Multidrop Combi (Thermo Fisher Scientific, Waltham, MA) dispenser. After the assay plates were incubated at a 37C and 5% CO2 for 4 h, 23 nL of compounds dissolved in DMSO, positive controls or DMSO only was transferred to the assay plate by a Pintool station (Kalypsys, San Diego, CA), followed by addition of 1 uL of 1-alpha, 25-Dihydroxy Vitamin D3 (3 nM, final concentration in the wells) using a Bioraptr Flying Reagent Dispenser (FRD) workstation (Beckman Coulter, Indianapolis, IN). The plates were incubated at 37C and 5% CO2 for 16 h, and then 1 uL of LiveBLAzerTM B/G FRET substrate was added using a Bioraptr FRD. The plates were incubated at room temperature for 2 h and fluorescence intensity was measured by an Envision plate reader (PerkinElmer, Shelton, CT). For cell viability readout that measures cytotoxicity, 3 ul/well of CellTiter-Glo reagent was added into the assay plates using a Bioraptr FRD. After 30 min incubation at room temperature, the luminescence intensity in the plates was measured using a ViewLux plate reader (PerkinElmer).
% is scaled to controls: 0 for no effect and ±100 for the full control effect.

| Compound | viability change, negative = cytotoxic |
| --- | --- |
| NCCC(O)(P(=O)(O)O)P(=O)(O)O | 0.788% |
| Cc1ncc(CO)c(CN)c1O | 12.9% |
| Cc1onc(-c2ccccc2)c1C(=O)Cl | 11% |
| CO[C@@]1(NC(=O)CSCC#N)C(=O)N2C(C(=O)O)=C(CSc3nnnn3C)CS[C@@H]21 | 10.6% |
| CC(C)(C)C1CCCCC1=O (stereo not given) | 14.2% |
| Cc1cc2nc(N)sc2cc1C | -0.186% [at 78.8 µM] |
| CN(CC1(C)CCCO1)S(=O)(=O)c1ccc(Cl)c(S(N)(=O)=O)c1 (stereo not given) | -9.07% |
| CCN(CC)CCNC(=O)COc1ccc(Cl)cc1 | -3.35% |
| OCCN(CCO)c1ccccc1 | -18% |
| C[C@@H](N)C(=O)O | -7.05% |
| CC(=O)Nc1ccc(C)c(Cl)c1 | 14.3% |
| O=C(O)c1cccc(Cl)c1Cl | -15.1% |
| CCOc1ccc2nc(N)sc2c1 | 1.21% |
| CN1CCC[C@@H]1Cc1c[nH]c2ccc(CCS(=O)(=O)c3ccccc3)cc12 | 1.3% |
| COc1ccccc1OCC(O)COC(N)=O (stereo not given) | 9.84% |
| COC(=O)c1ccc2cc(C(=O)OC)ccc2c1 | -3.1% [at 28.5 µM] |
| Cc1ccc([N+](=O)[O-])c(N)c1 | 8.92% |
| O=C(CCCl)NCc1ccccc1 | -1.06% |
| CC1=CC(=O)CC(C)(C)C1=O | -0.131% [at 78.8 µM] |
| CCCCC1CCC(=O)O1 (stereo not given) | -23.6% |

| Compound | viability change, negative = cytotoxic |
| --- | --- |
| FC(F)(F)C(F)(F)C(F)(F)C(F)(F)C(F)(F)C(F)(F)C(F)(F)C(F)(F)Br | -0.0299% |
| CC(C)(CO)[C@@H](O)C(=O)NCCC(=O)O | -18.2% [at 78.8 µM] |
| OCc1c2ccccc2cc2ccccc12 | -14.6% [at 78.8 µM] |
| CC(C)=CCCC(C)CCOC=O (stereo not given) | 6.07% |
| COC(=O)/C=C(/C)N | -0.471% |
| Cc1cc(S(=O)(=O)O)c(N)cc1Cl | -4.29% [at 78.8 µM] |
| FC(F)(F)c1ccccc1 | 16.1% |
| CCN(CCCc1ccccc1)CCCc1ccccc1 | -12.4% |
| CCCCOc1cc(C(=O)NCCN(CC)CC)c2ccccc2n1 | 0.28% |
| C=CCCCCCCCCO | 7.4% |
| NCCCN1CCN(CCCN)CC1 | 2.75% |
| ICCc1ccccc1 | -1.05% |
| CC(C)O | 16.5% [at 78.8 µM] |
| CCc1cc2cc(OC)c(OC)cc2c(Cc2ccccc2)n1 | 16% |
| Cc1c[nH]c(=S)[nH]c1=O | -1.46% |
| O=C1CCC(C2CCCCC2)CC1 | -29.1% |
| O=C(O)[C@@H](O)[C@H](O)[C@H](O)[C@@H](O)C(=O)O | -24.7% |
| CCNCCO | -0.266% |
| ClC(Cl)Cl | 12.7% |
| CCN1CC(CCN2CCOCC2)C(c2ccccc2)(c2ccccc2)C1=O (stereo not given) | 2.84% |
